“And” between values parts separate entries of the source, which are not always exact repeats. Equal entries are not always repeated. Out of some 5,500 compounds screened, about 2,000 (36%) were called active. Inconclusive results (about 18%) are left out. Rule as the data show it: active = normalized growth mostly below about 0.91 (no sharp cut-off); inconclusive = no clear call, values can overlap the other calls; inactive = mostly above about 0.92. Some of the results follow.
Assay: chemical genetic growth profiling, strain panel (AID 1159580);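 also: tested at 20 µM; growth read once vehicle control cultures reached saturation at 30 °C; 1 = growth at the plate median or of vehicle wells; lower values mean less growth of the strain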
Settings: growth OD
[1] = S. cerevisiae deletion strains, locus YAL013W, strain DEP1, active compounds read low
[2] = S. cerevisiae deletion strains, locus YAL040C, strain CLN3, active compounds read low
[3] = S. cerevisiae deletion strains, locus YBR229C, strain ROT2, active compounds read low
[4] = S. cerevisiae deletion strains, locus YCL061C, strain MRC1 (second series), active compounds read low
[5] = S. cerevisiae deletion strains, locus YDL101C, strain DUN1, active compounds read low
[6] = S. cerevisiae deletion strains, locus YDR150W, strain NUM1, active compounds read low
[7] = S. cerevisiae deletion strains, locus YDR363W, strain ESC2, active compounds read low
[8] = S. cerevisiae deletion strains, locus YEL061C, strain CIN8, active compounds read low
[9] = S. cerevisiae deletion strains, locus YER002W, strain NOP16, active compounds read low
[10] = S. cerevisiae deletion strains, locus YGR078C, strain PAC10, active compounds read low
[11] = S. cerevisiae deletion strains, locus YHR030C, strain SLT2, active compounds read low
[12] = S. cerevisiae deletion strains, locus YJR043C, strain POL32, active compounds read low
[13] = S. cerevisiae deletion strains, locus YJR075W, strain HOC1, active compounds read low
[14] = S. cerevisiae deletion strains, locus YLR039C, strain RIC1, active compounds read low
[15] = S. cerevisiae deletion strains, locus YLR262C, strain YPT6, active compounds read low
[16] = S. cerevisiae deletion strains, locus YMR263W, strain SAP30, active compounds read low
[17] = S. cerevisiae deletion strains, locus YMR307W, strain GAS1, active compounds read low
[18] = S. cerevisiae deletion strains, locus YNL153C, strain GIM3, active compounds read low
[19] = S. cerevisiae deletion strains, locus YNL175C, strain NOP13, active compounds read low
[20] = S. cerevisiae deletion strains, locus YNL197C, strain WHI3, active compounds read low
[21] = S. cerevisiae deletion strains, locus YNL224C, strain SQS1, active compounds read low
[22] = S. cerevisiae deletion strains, locus YNL322C, strain KRE1, active compounds read low
[23] = S. cerevisiae deletion strains, locus YOR083W, strain WHI5 (second series), active compounds read low
[24] = S. cerevisiae deletion strains, locus YPL055C, strain LGE1, active compounds read low
[25] = S. cerevisiae deletion strains, locus YPL241C, strain CIN2, active compounds read low

Measured: normalized growth

CNC(=O)Oc1ccc2c(c1)C1(C)CCN(C)C1N2C (configuration not stated)
inactive: [1] 0.999 | [2] 0.99 | S. cerevisiae deletion strains, locus YBR021W, strain FUR4, active compounds read low 1.04 and 1.03 | [3] 1 and 1.01 | S. cerevisiae deletion strains, locus YCL029C, strain bik1, active compounds read low 0.991 and 1.01 | [4] 0.978 | S. cerevisiae deletion strains, locus YDL035C, strain GPR1, active compounds read low 1.01 and 1 | S. cerevisiae deletion strains, locus YDL074C, strain BRE1, active compounds read low 1.01 and 1 | [5] 0.994 and 0.998 | S. cerevisiae deletion strains, locus YDL134C, strain PPH21, active compounds read low 1.06 and 1 | S. cerevisiae deletion strains, locus YDL185W, strain tfp1, active compounds read low 0.966 and 1.01 | S. cerevisiae deletion strains, locus YDL192W, strain arf1, active compounds read low 1.02 and 1.01 | S. cerevisiae deletion strains, locus YDR101C, strain arx1, active compounds read low 0.98 and 1.01 | [6] 1.01 | S. cerevisiae deletion strains, locus YDR162C, strain NBP2, active compounds read low 1.01 and 0.986 | S. cerevisiae deletion strains, locus YDR318W, strain mcm21, active compounds read low 1.02 and 1.01 | [7] 0.964 | S. cerevisiae deletion strains, locus YDR388W, active compounds read low 0.994 and 1.01 | S. cerevisiae deletion strains, locus YDR502C, strain sam2, active compounds read low 0.993 and 0.995 | [8] 1 and 1.01 | [9] 0.993 | S. cerevisiae deletion strains, locus YER110C, active compounds read low 0.972 and 1.02 | S. cerevisiae deletion strains, locus YER155C, strain BEM2, active compounds read low 0.995 and 1.01 | S. cerevisiae deletion strains, locus YER167W, strain BCK2, active compounds read low 0.996 and 1.02 | S. cerevisiae deletion strains, locus YGL078C, strain dbp3, active compounds read low 1.01 | S. cerevisiae deletion strains, locus YGL086W, strain mad1, active compounds read low 0.957 and 1.01 | S. cerevisiae deletion strains, locus YGL248W, strain PDE1, active compounds read low 1.02 and 1.01 | [10] 1 and 0.991 | S. cerevisiae deletion strains, locus YGR135W, strain pre9, active compounds read low 1.04 and 0.982 | S. cerevisiae deletion strains, locus YGR229C, strain SMI1, active compounds read low 0.977 | S. cerevisiae deletion strains, locus YGR252W, strain gcn5, active compounds read low 1.2 and 0.984 | [11] 0.998 and 1.01 | S. cerevisiae deletion strains, locus YHR079C, strain IRE1 (second series), active compounds read low 0.976 and 1.02 | S. cerevisiae deletion strains, locus YHR094C, strain hxt1, active compounds read low 0.991 and 1.01 | S. cerevisiae deletion strains, locus YHR129C, strain ARP1, active compounds read low 1 and 1.02 | S. cerevisiae deletion strains, locus YHR200W, strain rpn10, active compounds read low 0.995 and 1.01 | S. cerevisiae deletion strains, locus YIL066C, strain RNR3, active compounds read low 1 and 1.01 | S. cerevisiae deletion strains, locus YIL073C, strain SPO22, active compounds read low 0.935 and 1.03 | S. cerevisiae deletion strains, locus YIL125W, strain kgd1, active compounds read low 0.995 and 1.02 | S. cerevisiae deletion strains, locus YIR030C, strain dcg1, active compounds read low 1 and 1.02 | S. cerevisiae deletion strains, locus YJL095W, strain BCK1, active compounds read low 1.06 and 1.02 | S. cerevisiae deletion strains, locus YJL134W, strain LCB3, active compounds read low 0.997 and 1 | S. cerevisiae deletion strains, locus YJL168C, strain set2, active compounds read low 0.983 and 1.01 | S. cerevisiae deletion strains, locus YJL187C, strain SWE1 (second series), active compounds read low 1.01 and 1 | [12] 1.02 and 1.04 | [13] 0.98 and 0.984 and 0.995 | S. cerevisiae deletion strains, locus YKL009W, strain mrt4, active compounds read low 1.02 and 1.04 | S. cerevisiae deletion strains, locus YKL068W, active compounds read low 0.976 and 1 | S. cerevisiae deletion strains, locus YKL085W, strain MDH1 (second series), active compounds read low 0.98 and 1.02 | S. cerevisiae deletion strains, locus YKL085W, strain MDH1, active compounds read low 0.98 and 1.02 | S. cerevisiae deletion strains, locus YKL190W, strain CNB1, active compounds read low 1.01 | S. cerevisiae deletion strains, locus YKR001C, strain vps1, active compounds read low 1 and 1.02 | [14] 1.11 and 1.07 | S. cerevisiae deletion strains, locus YLR058C, strain SHM2, active compounds read low 1.02 and 1.01 | S. cerevisiae deletion strains, locus YLR102C, strain apc9, active compounds read low 0.974 and 1.02 | [15] 1.14 and 1.01 | S. cerevisiae deletion strains, locus YLR268W, strain sec22, active compounds read low 0.995 and 0.998 | S. cerevisiae deletion strains, locus YLR330W, strain CHS5, active compounds read low 1 and 1.01 | S. cerevisiae deletion strains, locus YLR342W, strain FKS1 (second series), active compounds read low 1.03 and 1.05 | S. cerevisiae deletion strains, locus YLR371W, strain rom2, active compounds read low 0.979 and 1.02 | S. cerevisiae deletion strains, locus YLR418C, strain cdc73, active compounds read low 1 and 0.92 | S. cerevisiae deletion strains, locus YML016C, strain PPZ1, active compounds read low 0.99 and 1.01 | S. cerevisiae deletion strains, locus YML032C, strain rad52, active compounds read low 1.04 and 1.02 | S. cerevisiae deletion strains, locus YML124C, strain tub3, active compounds read low 0.992 and 1 | S. cerevisiae deletion strains, locus YMR078C, strain ctf18, active compounds read low 0.981 and 1.02 | S. cerevisiae deletion strains, locus YMR223W, strain ubp8, active compounds read low 1.03 and 1.02 | [16] 0.983 and 0.988 | [17] 1 and 1.24 and 1.1 | S. cerevisiae deletion strains, locus YNL067W, strain RPL9B, active compounds read low 0.993 and 1 | S. cerevisiae deletion strains, locus YNL128W, strain TEP1, active compounds read low 0.977 and 0.975 | [18] 1 | [19] 1.01 | [20] 1 | [21] 0.999 | S. cerevisiae deletion strains, locus YNL233W, strain BNI4, active compounds read low 0.999 and 0.995 | S. cerevisiae deletion strains, locus YNL250W, strain rad50, active compounds read low 0.94 and 1.02 | S. cerevisiae deletion strains, locus YNL271C, strain bni1, active compounds read low 0.994 and 1.02 | S. cerevisiae deletion strains, locus YNL298W, strain CLA4, active compounds read low 0.993 and 1.02 | S. cerevisiae deletion strains, locus YNL307C, strain MCK1, active compounds read low 0.989 and 1.01 | [22] 0.961 and 0.998 and 1.01 | S. cerevisiae deletion strains, locus YNR052C, strain pop2, active compounds read low 1.01 and 1.02 | S. cerevisiae deletion strains, locus YOL006C, strain TOP1, active compounds read low 0.949 and 0.93 | S. cerevisiae deletion strains, locus YOL012C, strain htz1 1.18 and 1.01 | S. cerevisiae deletion strains, locus YOL147C, strain pex11, active compounds read low 0.995 and 1.01 | S. cerevisiae deletion strains, locus YOR061W, strain CKA2, active compounds read low 1 and 1.01 | S. cerevisiae deletion strains, locus YOR069W, strain VPS5, active compounds read low 0.996 and 1.01 | [23] 1.01 | S. cerevisiae deletion strains, locus YOR136W, strain idh2, active compounds read low 0.979 and 1.01 | S. cerevisiae deletion strains, locus YOR144C, strain elg1, active compounds read low 1 and 1.01 | S. cerevisiae deletion strains, locus YOR184W, strain ser1, active compounds read low 1.05 and 1.06 | S. cerevisiae deletion strains, locus YOR316C, strain cot1, active compounds read low 0.988 and 1.02 | [24] 0.987 | [25] 1.01 | S. cerevisiae deletion strains, locus YPR119W, strain clb2, active compounds read low 0.984 and 1.01 | S. cerevisiae deletion strains, locus YPR141C, strain kar3, active compounds read low 0.981 and 1.02 | S. cerevisiae deletion strains, locus YPR163C, strain tif3, active compounds read low 0.992 and 1.01 | S. cerevisiae deletion strains, locus YPR167C, strain met16, active compounds read low 0.999 and 1.02 | S. cerevisiae deletion strains, strain wtn01, active compounds read low 0.962 and 1 | S. cerevisiae strains, strain wild type, active compounds read low 1.01

CS/C(N)=N\N=C/c1c(F)cccc1Cl
inactive: [1] 0.998 | [3] 0.992 | S. cerevisiae deletion strains, locus YCL061C, strain MRC1, active compounds read low 0.996 | [5] 1 | [6] 0.995 | [8] 1 | [10] 1.01 | [11] 0.988 | S. cerevisiae deletion strains, locus YHR087W, strain rtc3, active compounds read low 0.979 | S. cerevisiae deletion strains, locus YJL187C, strain SWE1, active compounds read low 0.986 | [12] 0.992 | [13] 0.991 | [14] 1.1 | S. cerevisiae deletion strains, locus YLR058C, strain SHM2 (second series), active compounds read low 0.998 | S. cerevisiae deletion strains, locus YLR085C, strain ARP6, active compounds read low 1.08 | [15] 1.03 | S. cerevisiae deletion strains, locus YML094W, strain GIM5, active compounds read low 0.993 | S. cerevisiae deletion strains, locus YMR219W, strain ESC1, active compounds read low 0.995 | [16] 1.02 | [18] 0.998 | S. cerevisiae deletion strains, locus YNL298W, strain CLA4 (second series), active compounds read low 1.05 | [22] 1 | S. cerevisiae deletion strains, locus YNR030W, strain Alg12, active compounds read low 1.05 | [24] 1 | [25] 0.988 | S. cerevisiae deletion strains, locus YPR135W, strain CTF4, active compounds read low 1.03

NC(N)=NN=Cc1c(Cl)cccc1Cl
inactive: [2] 0.994 | [4] 0.999 | [7] 1.01 | [9] 1.01 | [13] 1.01 | [16] 1 | [17] 1.01 | [18] 0.999 | [19] 1.02 | [20] 1 | [21] 1.01 | [23] 1.01

Reference: PubChem BioAssay AID1159580 (chemical genetic matrix, 2015)
